Test results taken from PubChem BioAssay.
For some of these results: Entries with a potency or affinity are not part of this list. The source made the active and inactive calls. Unless noted, the rule behind the calls is not given here.

Key:
[1] = antimalarial activity against Dd2 strain (AID 2302;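 active = growth inhibition above 50% at the single 2 µM test dose, taken to imply half-maximal potency below 2 µM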;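 note: 0% = DMSO untreated growth and 100% = chloroquine plus artemisinin killed control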); conditions: P. falciparum Dd2 in RBCs, LDH growth readout, 72 h; at 2 µM; stronger effect = higher value
[2] = HepG2 cytotoxicity, primary screen, cytotoxicity control for P. falciparum antimalarial project, cell-based, ATP luminescence (AID 2303;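 active = inhibition above 50%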;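 note: 0% = DMSO wells and 100% = digitonin-killed cells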); conditions: HepG2 viability, 24-48 h, at 10 µM, stronger effect = higher value
[3] = biological target: L-lactate dehydrogenase (Plasmodium falciparum (isolate CDC / Honduras)) (UniProt Q27743); test: PfLDH activity inhibition – cell lysate, 3D7 strain, counter-screen for P. falciparum growth inhibition project (AID 2304);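 note: 0% = vehicle and 100% = reference inhibitor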; conditions: P. falciparum 3D7 crude extract, LDH APAD/NBT absorbance; at 2 µM; stronger effect = higher value
Chain of L-lactate dehydrogenase (Plasmodium falciparum (isolate CDC / Honduras)) (Q27743 whole entry, looked up): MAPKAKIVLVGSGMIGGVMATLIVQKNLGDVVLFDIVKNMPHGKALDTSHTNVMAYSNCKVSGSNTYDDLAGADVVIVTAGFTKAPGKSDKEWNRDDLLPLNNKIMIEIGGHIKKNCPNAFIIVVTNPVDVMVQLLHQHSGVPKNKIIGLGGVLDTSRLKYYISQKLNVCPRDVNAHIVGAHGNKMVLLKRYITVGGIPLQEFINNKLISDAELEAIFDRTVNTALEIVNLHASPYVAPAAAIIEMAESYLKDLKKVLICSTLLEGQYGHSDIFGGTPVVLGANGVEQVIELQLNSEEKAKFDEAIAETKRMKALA

[4] = inhibition of 3D7 malaria parasite growth – strain 3D7 (AID 2306);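 note: 0% = DMSO wells and 100% = chloroquine plus artemisinin control wells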; conditions: P. falciparum 3D7 erythrocytic growth, LDH absorbance, 72 h; at 2 µM; stronger effect = higher value
[5] = biological target: Calcium-dependent protein kinase 1 (Plasmodium falciparum (isolate 3D7)) (UniProt P62344); test: PfCDPK1 kinase inhibitors, biochemical, TCAMS library (AID 1159585; cut-off not given, nearly all actives have IC50 up to about 0.98 µM;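 note: inhibitors leave more ATP so luminescence rises with inhibition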); conditions: recombinant PfCDPK1, Kinase-Glo ATP depletion luminescence
Chain of Calcium-dependent protein kinase 1 (Plasmodium falciparum (isolate 3D7)) (P62344 whole entry, looked up): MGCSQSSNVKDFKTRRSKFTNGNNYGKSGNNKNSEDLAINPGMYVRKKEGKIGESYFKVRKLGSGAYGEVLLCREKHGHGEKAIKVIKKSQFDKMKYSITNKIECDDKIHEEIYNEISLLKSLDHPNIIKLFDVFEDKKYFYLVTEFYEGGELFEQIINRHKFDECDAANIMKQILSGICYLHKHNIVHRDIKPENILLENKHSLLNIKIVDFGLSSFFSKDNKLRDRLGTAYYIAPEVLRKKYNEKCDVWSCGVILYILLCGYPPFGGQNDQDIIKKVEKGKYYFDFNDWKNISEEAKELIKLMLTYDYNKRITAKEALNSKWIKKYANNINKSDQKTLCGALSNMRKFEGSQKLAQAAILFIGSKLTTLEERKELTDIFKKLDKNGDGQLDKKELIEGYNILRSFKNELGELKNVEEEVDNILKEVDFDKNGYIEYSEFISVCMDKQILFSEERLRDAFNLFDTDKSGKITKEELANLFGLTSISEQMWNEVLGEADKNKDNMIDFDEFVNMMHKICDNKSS

[6] = biological target: Plasmodium falciparum protein kinase 6 (PK6, PF3D7_1337100) (UniProt Q8IDW1); test: PfPK6 kinase inhibitors, biochemical, TCAMS library (AID 1159586); conditions: recombinant PfPK6, Kinase-Glo ATP depletion luminescence
Chain of Plasmodium falciparum protein kinase 6 (PK6, PF3D7_1337100) (Q8IDW1 1-305): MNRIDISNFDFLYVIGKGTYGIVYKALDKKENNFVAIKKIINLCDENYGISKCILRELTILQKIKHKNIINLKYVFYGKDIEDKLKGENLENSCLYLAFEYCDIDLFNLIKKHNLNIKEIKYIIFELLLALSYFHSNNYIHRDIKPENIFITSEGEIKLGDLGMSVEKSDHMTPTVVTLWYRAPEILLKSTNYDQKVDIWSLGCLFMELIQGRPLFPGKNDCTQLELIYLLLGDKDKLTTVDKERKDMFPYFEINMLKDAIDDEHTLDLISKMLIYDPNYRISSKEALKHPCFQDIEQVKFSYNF

[7] = biological target: Protein kinase 7 (PK7), Plasmodium falciparum 3D7 (PF3D7_0213400) (UniProt Q7YTF7); test: inhibition of Plasmodium PK7 catalytic activity – biochemical, TCAMS antimalarial set, Kinase-Glo luminescence (AID 1159587); conditions: recombinant PfPK7, Kinase-Glo ATP depletion luminescence
Chain of Protein kinase 7 (PK7), Plasmodium falciparum 3D7 (PF3D7_0213400) (Q7YTF7 1-343): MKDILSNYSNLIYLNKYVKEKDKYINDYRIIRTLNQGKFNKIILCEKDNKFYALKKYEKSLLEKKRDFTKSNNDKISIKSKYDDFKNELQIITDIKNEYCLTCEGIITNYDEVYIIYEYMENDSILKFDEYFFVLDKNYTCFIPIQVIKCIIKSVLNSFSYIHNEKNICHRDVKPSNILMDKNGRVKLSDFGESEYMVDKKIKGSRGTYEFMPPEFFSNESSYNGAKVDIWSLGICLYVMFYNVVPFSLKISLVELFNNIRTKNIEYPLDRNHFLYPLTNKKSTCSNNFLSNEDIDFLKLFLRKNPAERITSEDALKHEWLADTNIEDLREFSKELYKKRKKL

[8] = biological target: Calcium-dependent protein kinase 4 (Plasmodium falciparum (isolate 3D7)) (UniProt Q8IBS5); test: PfCDPK4 kinase inhibitors, biochemical, TCAMS library (AID 1159588; cut-off not given, nearly all actives have IC50 up to about 0.91 µM); conditions: recombinant PfCDPK4, Kinase-Glo ATP depletion luminescence
Chain of Calcium-dependent protein kinase 4 (Plasmodium falciparum (isolate 3D7)) (Q8IBS5 whole entry, looked up): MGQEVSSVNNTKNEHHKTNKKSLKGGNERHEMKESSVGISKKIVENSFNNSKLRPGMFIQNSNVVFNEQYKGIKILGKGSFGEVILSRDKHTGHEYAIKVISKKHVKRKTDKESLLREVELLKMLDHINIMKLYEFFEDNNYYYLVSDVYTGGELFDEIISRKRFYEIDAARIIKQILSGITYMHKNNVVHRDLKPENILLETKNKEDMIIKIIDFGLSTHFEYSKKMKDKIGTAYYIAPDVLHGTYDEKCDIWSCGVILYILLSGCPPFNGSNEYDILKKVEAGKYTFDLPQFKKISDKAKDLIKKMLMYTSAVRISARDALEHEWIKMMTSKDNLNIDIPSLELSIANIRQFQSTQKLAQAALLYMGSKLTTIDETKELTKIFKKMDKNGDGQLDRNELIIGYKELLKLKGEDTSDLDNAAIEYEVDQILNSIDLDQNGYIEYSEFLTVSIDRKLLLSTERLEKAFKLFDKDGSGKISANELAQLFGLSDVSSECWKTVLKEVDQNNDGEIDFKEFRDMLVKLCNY

COc1ccccc1COc1c(C)nc(N)nc1N
active: growth inhibition [4] 98%
inactive: growth inhibition [1] 1% | inhibition [2] 32% | inhibition [3] -1% | outcome [5] | outcome [6] | outcome [7] | outcome [8]

OC(CNc1ccnc(Nc2ccc(Cl)cc2)n1)c1ccc(C(F)(F)F)cc1 (stereo not drawn)
active: growth inhibition [1] 94% | growth inhibition [4] 101%
inactive: inhibition [2] -2% | inhibition [3] -6% | outcome [5] | outcome [6] | outcome [7] | outcome [8]

O=C(Nc1ccc2c(c1)CCN2C1CCN(Cc2cccc(F)c2F)C1)c1ccco1 (stereo not drawn)
active: growth inhibition [1] 90% | growth inhibition [4] 87%
inactive: inhibition [2] -4% | inhibition [3] 0% | outcome [5] | outcome [6] | outcome [7] | outcome [8]

COc1ccc(OC)c(Cc2cnc3nc(N)nc(N)c3c2C)c1
inactive: inhibition [3] 5% | outcome [5] | outcome [6] | outcome [7] | outcome [8]
active: growth inhibition [1] 97% | inhibition [2] 68% | growth inhibition [4] 92%

COc1cc(Nc2ccnc3ccc(C(C)(C)C)cc23)cc(OC)c1OC
inactive: inhibition [2] 12% | inhibition [3] 1% | outcome [5] | outcome [6] | outcome [7] | outcome [8]
active: growth inhibition [1] 80% | growth inhibition [4] 100%

O=C(/C=C/c1ccc(Cl)c(Cl)c1)N1CCC(CN2CCC(Cc3cc4ccccc4[nH]3)CC2)CC1
inactive: inhibition [2] 49% | inhibition [3] -3% | outcome [5] | outcome [6] | outcome [7] | outcome [8]
active: growth inhibition [1] 56% | growth inhibition [4] 96%

COc1ccc2nccc([C@@H](O)CN3CCC(NCc4cc5ccccc5nn4)CC3)c2c1
inactive: growth inhibition [1] 16% | inhibition [2] 5% | inhibition [3] -1% | outcome [5] | outcome [6] | outcome [7] | outcome [8]
active: growth inhibition [4] 94%

CC(=O)Nc1nc(C(=O)Nc2cccc(-c3ccc(-c4nc5ccccc5[nH]4)cc3)c2)cs1
active: growth inhibition [1] 60% | inhibition [2] 88% | growth inhibition [4] 101%
inactive: inhibition [3] -2% | outcome [5] | outcome [6] | outcome [7] | outcome [8]

CCOc1cc(Cc2cnc(N)nc2N)cc(OCC)c1O
inactive: growth inhibition [1] -1% | inhibition [2] 6% | inhibition [3] 3% | outcome [5] | outcome [6] | outcome [7] | outcome [8]
active: growth inhibition [4] 89%

CCOCCCNc1nc2cc(OC)c(OC)cc2c2nc(-c3ccccc3)nn12
inactive: inhibition [2] 10% | inhibition [3] -3% | outcome [5] | outcome [6] | outcome [7] | outcome [8]
active: growth inhibition [1] 98% | growth inhibition [4] 96%

CNc1c2c(nc3ccc(NC(=O)CCCCCCc4ccccc4)cc13)CCCC2
active: growth inhibition [1] 82% | growth inhibition [4] 100%
inactive: inhibition [2] 0% | inhibition [3] 0% | outcome [5] | outcome [6] | outcome [7] | outcome [8]

O=C(N[C@@H](Cc1cc(F)cc(F)c1)[C@H](O)CNCc1cccc(C(F)(F)F)c1)c1cc(C2CCCC2)cc(N2CCCC2=O)c1
active: growth inhibition [4] 95%
inactive: growth inhibition [1] 45% | inhibition [2] 37% | inhibition [3] -3% | outcome [5] | outcome [6] | outcome [7] | outcome [8]

CC(C)(C)c1ccc(CNC(=O)/C=C/c2ccc(-c3nc4ccc(C(C)(C)C)cc4[nH]3)cc2)cc1
active: growth inhibition [1] 66% | growth inhibition [4] 100%
inactive: inhibition [2] 35% | inhibition [3] -2% | outcome [5] | outcome [6] | outcome [7] | outcome [8]

COc1ccc2nccc([C@@H](O)CN3CCC(NC(=O)c4ccc5cc[nH]c5c4)CC3)c2c1
active: growth inhibition [4] 91%
inactive: growth inhibition [1] 23% | inhibition [2] 21% | inhibition [3] -6% | outcome [5] | outcome [6] | outcome [7] | outcome [8]

O=C(Nc1ccc(-c2ccccc2)cc1)Nc1cccc(Cn2nc(Cl)c(N3CCCNCC3)cc2=O)c1
active: growth inhibition [4] 101%
inactive: growth inhibition [1] 37% | inhibition [2] 13% | inhibition [3] -2% | outcome [5] | outcome [6] | outcome [7] | outcome [8]

COc1cc2c(cc1OCCN1CCC(N)CC1)N(C(=O)/C=C/c1ccccc1Cl)CC2
inactive: growth inhibition [1] 18% | inhibition [2] 19% | inhibition [3] -7% | outcome [5] | outcome [6] | outcome [7] | outcome [8]
active: growth inhibition [4] 91%

Cc1c(S(=O)(=O)Nc2ccc3nccc(N4CCN[C@H](C)C4)c3c2)sc2ccc(Cl)cc12
active: growth inhibition [4] 96%
inactive: growth inhibition [1] 0% | inhibition [2] 16% | inhibition [3] -3% | outcome [5] | outcome [6] | outcome [7] | outcome [8]

Cc1ccc(CNC(=O)[C@H](CC(C)C)Nc2cc(C)nc(NCC3CCCCC3)n2)cc1
active: growth inhibition [4] 96%
inactive: growth inhibition [1] 44% | inhibition [2] 6% | inhibition [3] -2% | outcome [5] | outcome [6] | outcome [7] | outcome [8]

Cn1cncc1C(=O)Nc1cccc(-c2ccc(-c3nc4ccc(F)cc4[nH]3)cc2)c1
inactive: growth inhibition [1] 31% | inhibition [2] -1% | inhibition [3] -2% | outcome [5] | outcome [6] | outcome [7] | outcome [8]
active: growth inhibition [4] 101%

N=c1c2c(n(Cc3cccc(Cl)c3)c3c1CCC3)CCCC2
active: growth inhibition [1] 86% | growth inhibition [4] 97%
inactive: inhibition [2] -5% | inhibition [3] -1% | outcome [5] | outcome [6] | outcome [7] | outcome [8]

Cc1cc(NCCCCCCCCNc2cc(C)nc3ccccc23)c2ccccc2n1
inactive: growth inhibition [1] -1% | inhibition [3] -1% | outcome [5] | outcome [6] | outcome [7] | outcome [8]
active: inhibition [2] 59% | growth inhibition [4] 101%

Cc1ccc(NC(=O)c2nc(N3CCN(c4ccncc4)CC3)ccc2Cl)cc1F
active: growth inhibition [1] 57% | inhibition [2] 51% | growth inhibition [4] 100%
inactive: inhibition [3] -5% | outcome [5] | outcome [6] | outcome [7] | outcome [8]

Nc1ccc2[nH]cc(C3CCN(CCC4CCN(C(=O)/C=C/c5ccc(Cl)c(Cl)c5)CC4)CC3)c2n1
active: growth inhibition [1] 78% | growth inhibition [4] 100%
inactive: inhibition [2] 27% | inhibition [3] 0% | outcome [5] | outcome [6] | outcome [7] | outcome [8]

Cc1ccc2sc(N(CCCn3ccnc3)C(=O)c3ccco3)nc2c1C
active: growth inhibition [1] 98% | growth inhibition [4] 93%
inactive: inhibition [2] 9% | inhibition [3] -2% | outcome [5] | outcome [6] | outcome [7] | outcome [8]

CC(=O)COc1c(C2CCN(CCCCNC(=O)c3ccc(-c4ccc(C(F)(F)F)cc4)cc3)CC2)ccc2c1CCCC2
inactive: inhibition [3] -7% | outcome [5] | outcome [6] | outcome [7] | outcome [8]
active: growth inhibition [1] 53% | inhibition [2] 100% | growth inhibition [4] 99%

COc1ccc(CCN(C)CCOc2ccc(NC(=O)c3cccc4cc5ccccc5nc34)cc2)cc1OC
inactive: inhibition [2] 37% | inhibition [3] -5% | outcome [5] | outcome [6] | outcome [7] | outcome [8]
active: growth inhibition [1] 99% | growth inhibition [4] 100%

Cc1cc(N[C@@H](CC(C)C)C(=O)NCCc2ccccc2)nc(NCCc2ccc(F)cc2)n1
active: growth inhibition [1] 53% | growth inhibition [4] 98%
inactive: inhibition [2] 12% | inhibition [3] -1% | outcome [5] | outcome [6] | outcome [7] | outcome [8]

CC(C)CN1CCN(CCNc2c3ccccc3nc3ccccc23)CC1
active: growth inhibition [1] 79% | growth inhibition [4] 97%
inactive: inhibition [2] 26% | inhibition [3] 0% | outcome [5] | outcome [6] | outcome [7] | outcome [8]

O=S(=O)(c1cc2ccccc2s1)N(CCC(O)(C(F)(F)F)C(F)(F)F)Cc1cccc(O)c1
active: growth inhibition [1] 99% | growth inhibition [4] 100%
inactive: inhibition [2] -1% | inhibition [3] 0% | outcome [5] | outcome [6] | outcome [7] | outcome [8]

CO/C(=C\C=C\c1cc2cc(Cl)c(Cl)cc2[nH]1)C(=O)NCCCN1CCN(c2cccc(OCC(=O)Nc3ccccc3)c2)CC1
inactive: inhibition [2] 49% | inhibition [3] -1% | outcome [5] | outcome [6] | outcome [7] | outcome [8]
active: growth inhibition [1] 81% | growth inhibition [4] 100%

Cc1cc(Nc2c(C(N)=O)cnc3cc(-c4ccoc4)ccc23)ccc1N1CCN(C)CC1
inactive: inhibition [2] 7% | inhibition [3] 1% | outcome [5] | outcome [6] | outcome [7] | outcome [8]
active: growth inhibition [1] 100% | growth inhibition [4] 101%

O=C(Nc1cccc(-c2nn3ccccc3c2-c2ccnc(Nc3cccc(F)c3)n2)c1)c1c(F)ccc(F)c1Cl
active: growth inhibition [4] 93%
inactive: growth inhibition [1] 38% | inhibition [2] 41% | inhibition [3] 5% | outcome [5] | outcome [6] | outcome [7] | outcome [8]

COCCOc1cccc(CN2CCC(c3cc4nc(C)cc(C(F)(F)F)n4n3)C2)c1 (stereo not drawn)
inactive: inhibition [2] 25% | inhibition [3] 2% | outcome [5] | outcome [6] | outcome [7] | outcome [8]
active: growth inhibition [1] 74% | growth inhibition [4] 85%

CCN(CC)CCN(Cc1ccc(-c2ccc(C(F)(F)F)cc2)cc1)C(=O)Cn1c(CCc2cccc(F)c2F)nc(=O)c2ccccc21
active: growth inhibition [1] 60% | growth inhibition [4] 97%
inactive: inhibition [2] 49% | inhibition [3] -3% | outcome [5] | outcome [6] | outcome [7] | outcome [8]

CCOC(=O)CCCOc1cc(Cc2cnc(N)nc2N)cc(OC)c1OC
inactive: growth inhibition [1] 3% | inhibition [2] 12% | inhibition [3] -7% | outcome [5] | outcome [6] | outcome [7] | outcome [8]
active: growth inhibition [4] 97%

Clc1ccc(OCc2ccccc2)c(-c2nc(-c3nc4ccc(Cl)cc4[nH]3)cs2)c1
inactive: inhibition [2] -9% | inhibition [3] -3% | outcome [5] | outcome [6] | outcome [7] | outcome [8]
active: growth inhibition [1] 60% | growth inhibition [4] 99%

O=C1CSc2ccc(CNC3CCN(CCc4c(Cl)cnc5ccc(Cl)cc45)CC3)nc2N1
active: growth inhibition [1] 92% | growth inhibition [4] 101%
inactive: inhibition [2] 25% | inhibition [3] 2% | outcome [5] | outcome [6] | outcome [7] | outcome [8]

CCOc1ccc(-c2nonc2NC(=O)c2ccc(OC(C)C)cc2)cc1OCC
inactive: inhibition [2] 13% | inhibition [3] -2% | outcome [5] | outcome [6] | outcome [7] | outcome [8]
active: growth inhibition [1] 100% | growth inhibition [4] 100%

CCOc1ccc2c(NN=Cc3c4ccccc4cc4ccccc34)cc(C)nc2c1
inactive: inhibition [2] -4% | inhibition [3] 0% | outcome [5] | outcome [6] | outcome [7] | outcome [8]
active: growth inhibition [1] 94% | growth inhibition [4] 90%

COc1ccc(Cn2ccc3c4c(N)nc(N)nc4ccc32)cc1
inactive: inhibition [3] 7% | outcome [5] | outcome [6] | outcome [7] | outcome [8]
active: growth inhibition [1] 93% | inhibition [2] 90% | growth inhibition [4] 101%

Clc1ccc(-c2ccc(CNCCCN3CCCC3)cc2)cc1
active: growth inhibition [4] 91%
inactive: growth inhibition [1] 21% | inhibition [2] 47% | inhibition [3] -5% | outcome [5] | outcome [6] | outcome [7] | outcome [8]
